According to the supplement of paper PMC10127200:
Counter-ions that a name gives are not always drawn.

Assays:
Assay in all cases: Euclidean distance of Cell Painting phenotypic profile (signed KS, 77 features) to DMSO centroid (dimensionless distance); 5 or 10 uM (library dependent); higher = stronger phenotypic change vs DMSO (phenoactivity)
Details in all cases: 48 h
[1] = tested on: 786-O
Outline: (§1)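 Library compounds were applied at 10 or 5 uM, depending on the library, with 0.1% DMSO final, for 48 h to five cancer lines and a healthy fibroblast line. After staining, cells were imaged confocally at 20X across 9 fields per well, and Harmony extracted 77 features, each scored as a signed Kolmogorov-Smirnov statistic against vehicle wells on the same plate. Phenoactivity is the Euclidean distance between each profile and the median vehicle profile, with profiles first plate-position corrected, correlation-weighted and averaged over replicates at the top dose.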

[2] = tested on: A549
Outline: as §1

[3] = tested on: DU145
Outline: as §1

[4] = tested on: FB
Outline: as §1

[5] = tested on: HEPG2
Outline: as §1

[6] = tested on: OVCAR4
Outline: as §1

Compound	Euclidean distance [1]	Euclidean distance [2]	Euclidean distance [3]	Euclidean distance [4]	Euclidean distance [5]	Euclidean distance [6]
Cc1ccccc1C(=O)Nc1ccc(C(=O)N2CCCC(O)c3cc(Cl)ccc32)c(C)c1 (stereo unspecified) [Tolvaptan]	1.6	0.937	0.873	1.14	0.957	0.738
N#Cc1ccc(Oc2ccc3c(c2)COB3O)cc1 [Crisaborole (AN2728)]	1.25	1	0.832	0.837	2.52	1.91
Cc1cc2ncc(C(=O)NCC(C)(C)NCC(=O)N3CCC[C@H]3C#N)cn2n1 [Anagliptin]	1.08	1.14	1.17	1.29	0.393	1.17
CS(=O)(=O)CCNCc1ccc(-c2ccc3ncnc(Nc4ccc(OCc5cccc(F)c5)c(Cl)c4)c3c2)o1 [Lapatinib]	4.13	3.1	2.2	2.22	3.72	3.77
CC(N)C12CC3CC(CC(C3)C1)C2 (stereo unspecified) [Rimantadine]	0.735	0.64	0.671	1.35	0.621	1.37
CN1CCC(CNc2ccc3ncc(-c4cccc(OC(F)(F)F)c4)n3n2)CC1 [SGI-1776 free base]	2.39	3.26	1.73	3.26	4	1.54
CNC(=O)c1cc(Oc2ccc(NC(=O)Nc3cc(C(C)(C)C)nn3-c3ccc4ncccc4c3)c(F)c2)ccn1 [DCC-2036 (Rebastinib)]	2.89	3.75	4.62	2.57	2.72	2.63
CCCCCCCCc1ccc(CCC(N)(CO)CO)cc1 [Fingolimod]	5.32	4	5.79	2.18	5.29	4.16
C[N+]1(C)[C@@H]2C[C@@H](OC(=O)C(O)(c3cccs3)c3cccs3)C[C@H]1[C@@H]1O[C@@H]12 [Tiotropium Bromide hydrate]	1.26	0.676	0.73	1.02	0.978	0.837
CN1CCN(CC(=O)N2c3ccccc3C(=O)Nc3cccnc32)CC1 [Pirenzepine dihydrochloride]	0.695	1.06	0.77	0.7	1.03	0.804
CN(C)CCN1C(=O)c2cccc3cc(N)cc(c23)C1=O [Amonafide]	3.45	4	2.47	3.29	4.06	3.48
O=C(O)c1ccc2nc(-c3cc(Cl)cc(Cl)c3)oc2c1 [Tafamidis]	1.52	0.941	1.1	0.77	0.971	1.21
COc1cc([C@@H]2c3cc4c(cc3[C@@H](O[C@@H]3O[C@@H]5CO[C@@H](C)O[C@H]5[C@H](O)[C@H]3O)[C@H]3COC(=O)[C@H]23)OCO4)cc(OC)c1O [Etoposide]	4.29	2.57	3.62	3.88	4.18	3.21
CN(Cc1cnc2nc(N)nc(N)c2n1)c1ccc(C(=O)N[C@@H](CCC(=O)O)C(=O)O)cc1 [Methotrexate disodium]	2.05	3.23	0.912	0.603	1.47	2.39
Clc1ccc(C(Cn2ccnc2)OCc2c(Cl)cccc2Cl)c(Cl)c1 (stereo unspecified) [Isoconazole nitrate]	1.02	0.91	1.26	0.868	0.714	1.04
NC(=O)c1cnc(N[C@@H]2CCCC[C@@H]2N)nc1Nc1cccc(-n2nccn2)c1	1.35	2.72	1.89	2.25	2.24	2.83
COc1cc2nccc(Oc3ccc(NC(=O)NC4CC4)c(Cl)c3)c2cc1C(N)=O [lenvatinib Mesylate]	1.2	1.1	1.71	3.39	0.829	2.16
Cc1nn(-c2ccccc2)c(C)c1C=NN1CCN(Cc2ccccc2)CC1	1.24	1.25	0.724	0.733	1.16	1.34
CCCNC(C)C(=O)Nc1ccccc1C (stereo unspecified) [Prilocaine hydrochloride]	0.697	0.662	0.635	0.843	0.473	0.791
CC(C)(C)C(=O)Oc1ccc(S(=O)(=O)Nc2ccccc2C(=O)NCC(=O)O)cc1 [Sivelestat sodium tetrahydrate]	0.925	0.568	1.32	1.57	0.892	1.28
C=C(C)[C@@H]1CC[C@]2(CO)CC[C@]3(C)[C@H](CC[C@@H]4[C@@]5(C)CC[C@H](O)C(C)(C)[C@@H]5CC[C@]43C)[C@@H]12 [Betulin]	1.24	0.846	1.07	1.2	0.765	1.1
